Source: PubChem BioAssay
Shown are actives, neighbours in structure and some others; about 0.45% of the full set was active somewhere.
EPAC2 antag = blocks human EPAC2 exchange factor; Q8WZA2; EPAC2 GEF exchange of Rap1B-BODIPY-GDP, fluorescence; Potency, µM (top dose mostly 114 µM), without a hit: at the top dose activity, negative = inhibition, hits mostly inhibitors; actives 0.18% (n = 360,000); note: % is set by controls: 0 for no effect and ±100 for the full control effect; nearly all actives have a fitted effect of over 45% in size
Target sequence (Q8WZA2 whole entry, looked up): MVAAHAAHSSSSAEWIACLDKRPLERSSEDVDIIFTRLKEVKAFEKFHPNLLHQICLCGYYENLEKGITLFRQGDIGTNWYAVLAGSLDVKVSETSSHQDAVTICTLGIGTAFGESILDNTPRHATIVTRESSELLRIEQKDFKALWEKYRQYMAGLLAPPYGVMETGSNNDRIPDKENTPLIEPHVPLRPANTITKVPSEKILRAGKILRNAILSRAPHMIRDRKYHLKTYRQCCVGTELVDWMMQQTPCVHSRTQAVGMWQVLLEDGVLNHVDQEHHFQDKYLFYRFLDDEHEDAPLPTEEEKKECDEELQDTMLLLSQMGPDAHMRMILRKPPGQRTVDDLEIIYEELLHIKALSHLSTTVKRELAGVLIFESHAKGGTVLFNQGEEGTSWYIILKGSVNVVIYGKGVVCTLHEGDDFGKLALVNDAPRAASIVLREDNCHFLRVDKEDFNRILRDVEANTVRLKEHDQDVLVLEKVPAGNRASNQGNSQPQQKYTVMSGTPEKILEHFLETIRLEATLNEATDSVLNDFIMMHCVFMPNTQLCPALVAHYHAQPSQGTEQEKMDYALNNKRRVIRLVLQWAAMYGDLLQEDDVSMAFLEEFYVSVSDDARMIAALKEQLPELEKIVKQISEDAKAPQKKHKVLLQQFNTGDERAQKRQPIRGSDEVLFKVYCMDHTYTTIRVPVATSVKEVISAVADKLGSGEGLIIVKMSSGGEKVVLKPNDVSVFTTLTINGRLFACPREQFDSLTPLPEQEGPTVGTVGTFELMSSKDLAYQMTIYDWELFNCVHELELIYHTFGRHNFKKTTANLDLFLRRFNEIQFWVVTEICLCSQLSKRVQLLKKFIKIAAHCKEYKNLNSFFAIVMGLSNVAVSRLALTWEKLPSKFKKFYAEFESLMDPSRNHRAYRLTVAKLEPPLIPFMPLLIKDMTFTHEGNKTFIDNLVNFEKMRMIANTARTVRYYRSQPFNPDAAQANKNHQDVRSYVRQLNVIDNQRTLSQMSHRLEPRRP
USP1-UAF1 inh = USP1/UAF1 (human) deubiquitinase inhibition | O94782 | AID 743255 | recombinant USP1/UAF1, Ub-Rhodamine cleavage fluorescence | actives 0.23% (n = 390,000) | Potency, µM (titrated, usually from 57.1 µM), for the others: at the highest dose activity change, negative = inhibition, actives largely listed as inhibitors; note: % is set by controls: 0 for no effect and ±100 for the full control effect; nearly all actives have a fitted effect of over 60% in size
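USP1/UAF1 complex at 1 nM was preincubated with compound for 15 min at room temperature, then Ub-Rho substrate (150nM final) was added. Fluorescence (480/540 nm) was read kinetically, 6 reads every 60 seconds.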
EPAC2 ag = agonists of human EPAC2 (RAPGEF4); actives 0.079% (n = 360,000); EPAC2 activation, biochemical qHTS; response scale: 100% = 6.5 mM cAMP response; Potency, µM (titrated, usually from 154 µM), for inactives: at the highest dose activation, actives largely listed as activators; note: nearly all actives have a fitted effect of over 50% in size
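Nucleotide exchange monitored as fluorescence drop when BODIPY-GDP leaves Rap1B. Reaction: 100 nM EPAC2, 250 nM RAP1B-BODIPY-GDP, 50 uM GDP, room temperature, kinetic read over 30 min. Activity expressed relative to 6.5 mM cAMP.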
EPAC1 antagonist = antagonists of human EPAC1; O95398; Potency, µM (highest dose often 115 µM), without a hit: top-dose activity change, negative = inhibition, usual class: inhibitors; EPAC1 GEF assay, Rap1b-BODIPY-GDP exchange fluorescence; actives 0.14% (n = 360,000); AID 720709;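 note: plate controls were vehicle for no effect and positive control for full effect; nearly all actives have a fitted effect of over 50% in size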
EPAC1 agonist = activates human EPAC1 exchange factor. O95398. EPAC1 agonist qHTS, biochemical assay; response scale: 100% = response to 6.5 mM cAMP. Potency, µM (series often up to 154 µM), for the others: at the top dose activation, actives largely listed as activators. actives 0.073% (n = 360,000). AID 720707; note: nearly all actives have a fitted effect of over 60% in size
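Compounds were pinned as a concentration titration into mixtures of EPAC1 (100 nM), BODIPY-GDP-loaded Rap1B (250 nM) and GDP (50 uM). After 5 min at room temperature, fluorescence was followed for 30 min; activity was scaled to 6.5 mM cAMP.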
USP2a block = blocks human ubiquitin-specific protease USP2a; O75604; USP2 core, Ub-CHOP2 coupled fluorogenic reporter, 485/531; Potency, µM (highest dose often 38.3 µM), for the others: at the highest dose activity change, negative = inhibition, hits mostly inhibitors; actives 0.01% (n = 330,000); AID 463254;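 note: plate controls were DMSO wells for no effect and full inhibition by NEM control for full effect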
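Cell-free coupled assay: 10nM USP2 core preincubated 30min RT with compound in Tris-HCl pH 8.0/CaCl2/CHAPS buffer, then 25nM Ub-CHOP2 and 25nM reporter substrate; fluorescence (Ex 485/Em 531) read after 60min RT, normalized to NEM inhibition, concentration-response curves fitted.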
* marks the source's active call; other numbers are inactive results; i = inactive; ? = inconclusive; . = no result shown. Calls come from the whole dose curve; as a rule, active = well fitted curve in the direction sought with a large enough effect; inconclusive = small, poorly fitted or top-dose-only effect, or another doubt; inactive = no such curve, though single readings can be large; an effect the other way counts as inactive or inconclusive. Potency is the fitted concentration of half-maximal effect.

SMILES	EPAC2 antag	USP1-UAF1 inh	EPAC2 ag	EPAC1 antagonist	EPAC1 agonist	USP2a block
O=S(=O)(NCC(c1ccccc1)N1CCc2ccccc21)c1ccc(Cl)cc1 (stereo not drawn)	.	-18.6%	.	.	.	.
COc1cc2c3nnc(-c4ccc(F)cc4)c-3cn(Cc3ccccc3)c2cc1OC	29.4%	31.6µM*	-0.9%	47.3%	-23.6%	0.3%
Cc1cccc(C)c1NC(=O)C1(C)CSCC(=O)N1Cc1ccco1 (stereo not drawn)	-3.7%	.	11.6%	-3.4%	2.7%	.
C#CCOCCOCCOCCNc1nc(N2CCN(C(=O)CCCCCCCCCCNC(=O)[C@H]([C@@H](C)CC)n3cc(CCCCCN)nn3)CC2)nc(N2CCN(C(=O)CCCCCCCCCCNC(=O)[C@@H]([C@H](C)O)n3cc(C)nn3)CC2)n1	?	-21.8%	?	?	-4.8%	10µM*
CC1(Cc2ccc(C(F)(F)F)o2)C(=O)Nc2cc(-c3ccc(F)cc3F)ccc21 (stereo not drawn)	?	.	-2.5%	-17.2%	-15.3%	.
OCC1OC(Oc2cccc3ccccc23)C(O)C(O)C1O (stereo not drawn)	5.0%	-25.1%	3.3%	16.8%	-6.2%	-0.7%
O=C(O)CCN1C(=O)/C(=C/c2ccc(-c3nc4ccccc4s3)o2)SC1=S	2.3%	7.08µM*	3.3%	-24.2%	-6.0%	4.3%
O=C(CSc1nc2ccccc2o1)N/N=C/c1ccc(O)c(O)c1	-11.2%	1.2%	10.1%	50.1µM*	2.8%	0.0%
O=C(c1ccco1)N(CCC(c1ccccc1)c1ccco1)Cc1ccccc1 (stereo not drawn)	?	-18.5%	4.3%	89.1µM*	2.4%	-0.7%
O=C1c2cccc3c(N4CCCCC4)ccc(c23)C(=O)N1CCO	-0.5%	?	3.4%	-19.8%	0.0%	6.0%
COc1ccc(N(CC(=O)NCc2ccccc2Cl)S(=O)(=O)c2c(C)[nH]c(=O)[nH]c2=O)cc1	.	9.8%	.	.	.	.
COc1ccccc1/C=C1\SC(=S)N(NS(=O)(=O)c2ccccc2)C1=O	?	-3.2%	-5.2%	56.2µM*	4.9%	1.0%
COc1ccc(CCNc2nc3c(c(=O)n(C)c(=O)n3C)n2Cc2ccc(F)cc2)cc1OC	.	-21.1%	.	.	.	.
O=C(O)c1ccc(S(=O)(=O)/N=C2\C=C(Nc3ccccc3F)C(=O)c3ccccc32)cc1	?	2.51µM*	29.6%	22.4µM*	5.2%	1.1%
COc1ccc(OC)c(-n2c(N)c(C(=O)NCC3CCCO3)c3nc4ccccc4nc32)c1 (stereo not drawn)	-5.7%	-15.2%	3.4%	-12.7%	7.5%	4.8%
C[C@H](O)[C@@H]1C(=O)N2CCc3c([nH]c4ccccc34)[C@@H]2C[C@@H]1N(C)S(=O)(=O)c1ccccc1	8.0%	-1.8%	19.4%	-28.2%	-15.6%	.
CCOc1ccccc1Nc1nc(-c2cccc(Cl)c2)c2c(n1)-c1ccccc1OC2	.	-16.0%	.	.	.	.
Nc1ncnc2c1nc(Br)n2[C@@H]1O[C@@H]2COP(=O)(O)O[C@H]2[C@H]1O	2.51µM*	14.5%	?	1.26µM*	11.2µM*	.
COc1ccc(/C=C2/SC(=S)N(NS(=O)(=O)c3ccccc3)C2=O)cc1	?	-14.0%	6.9%	?	-8.8%	0.3%
CCN1CCN(Cc2c(O)ccc3c2O/C(=C\c2ccccc2)C3=O)CC1	7.8%	?	13.4%	27.7%	19.3%	?
COc1ccc(CNC(=O)Cn2c(=O)cc(-c3ccccc3)c3c(C)nn(C)c32)cc1	.	-13.4%	.	.	.	.
COc1cccc(C(=O)NNC(=S)NC2CCCCC2)c1	9.0%	-9.4%	-1.3%	50.1µM*	i	4.8%
O=C(Nc1cc(Cl)ccc1Cl)c1ccco1	0.0%	-19.2%	3.3%	2.4%	1.1%	0.4%
Cc1nc(CN(C)c2ncnc3ccc(-c4ccc5c(c4)OCO5)cc23)cs1	31.6µM*	.	15.6%	-19.0%	6.0%	.
O=C(N/N=C/c1c(O)n(Cc2ccccc2)c(=O)c2ccccc12)c1cccnc1	-15.2%	25.1µM*	23.2%	?	1.0%	5.0%
SMILES	EPAC2 antag	USP1-UAF1 inh	EPAC2 ag	EPAC1 antagonist	EPAC1 agonist	USP2a block
O=C(N/N=C/c1ccccc1O)c1cccc(C(F)(F)F)c1	-8.8%	-13.4%	-3.3%	7.94µM*	-9.7%	0.6%
COc1ccc(C2=Nn3c(nnc3-c3ccco3)SC2)cc1	4.8%	-11.8%	-2.2%	9.0%	-5.7%	-1.2%
Nc1ncc(Br)cc1S(=O)(=O)Nc1cc(C(F)(F)F)cc(C(F)(F)F)c1	15.8µM*	-22.5%	-13.0%	?	-22.7%	-1.8%
Cc1nc2ccc(C(=O)NCCc3c[nH]c4ccccc34)cn2c1N(C)C(=O)CCc1ccccc1	-14.1%	.	7.1%	8.7%	-8.9%	.
O=C(N/N=C/c1ccc(O)c(O)c1)c1ccc(CSc2cccc3cccnc23)cc1	-0.4%	-13.1%	2.9%	35.5µM*	-3.3%	-6.0%
CCN(CC)CCP(=O)(c1ccccc1)c1ccccc1	5.8%	-14.0%	9.8%	0.6%	10.7%	0.1%
C=CCN1C(=O)S/C(=C\c2ccc(N3CCOCC3)cc2C)C1=O	23.9%	-17.0%	-37.8%	22.2%	-61.6%	15.0%
Cn1c(-c2c(N)n(CCCc3ccccc3)c3nc4ccccc4nc23)nc2ccccc21	-3.9%	?	18.6%	-18.6%	26.2%	-9.8%
COc1ccc(/C=N/NC(=O)c2[nH]c3ccc(Br)cc3c2-c2ccccc2)c(C(=O)O)c1OC	-14.1%	-21.0%	-7.5%	79.4µM*	-24.5%	-9.2%
Cc1ccc(NC(=O)COc2cccc(/C=C3\SC(=S)N(CCC(=O)O)C3=O)c2)cc1Cl	33.6%	?	-8.1%	50.1µM*	?	-6.4%
COc1ccccc1N(CC(=O)N1CCN(Cc2ccccc2)CC1)S(=O)(=O)c1ccccc1	6.4%	-25.3%	12.4%	5.3%	0.5%	.
COc1ccccc1NS(=O)(=O)c1ccc2ccccc2c1	12.6µM*	-26.1%	22.8%	-4.2%	15.6%	-1.4%
O=C(CSc1nc2ccccc2o1)NCc1ccc2c(c1)OCO2	22.4µM*	-22.3%	4.8%	11.8%	-8.8%	1.6%
C=C1CCc2c([nH]c3ccc(OCC(C)C)cc23)C1=O	-10.5%	-17.6%	-10.4%	-7.8%	-6.3%	-0.4%
O=C1c2ccccc2S(=O)(=O)c2cc(N3CCC(C(=O)N4CCCCC4)CC3)ccc21	52.6%	?	25.1µM*	14.3%	79.4µM*	.
Cc1cccc(NC(=O)C(=O)NNC(=O)c2ccc(C(C)(C)C)cc2)c1	53.1%	-11.4%	-9.5%	?	-18.8%	-1.4%
C[C@H]1c2cccc(O)c2C(O)=C2C(=O)[C@]3(O)C(O)=C(C(N)=O)C(=O)[C@@H](N(C)C)C3[C@@H](O)C21 (stereo partly drawn)	6.5%	-26.1%	3.1%	4.8%	0.4%	2.2%
CC1(Cc2ccc(Cl)cc2)C(=O)Nc2ccc(-c3cccnc3)cc21 (stereo not drawn)	50.1µM*	.	11.7%	-6.6%	-2.1%	.
Cc1ccc(NC2=C/C(=N/S(=O)(=O)c3cccs3)c3ccccc3C2=O)cc1C	-15.5%	-6.9%	-2.5%	-13.5%	4.9%	2.9%
O=C(CCCN1C(=O)/C(=C/c2cccs2)SC1=S)Nc1ccccn1	4.8%	-14.9%	2.3%	-0.5%	-2.9%	-1.2%
